Bioassay records deposited in PubChem by National Center for Advancing Translational Sciences (NCATS).
An excerpt weighted towards active compounds, which were near 18% of everything screened.
IL-1B inflam inh = inflammasome signaling inhibition, IL-1 beta readout; THP-1 LPS/ATP IL-1B secretion, AlphaLISA, 16 h; stronger effect = lower value; activity change, % at 57.5 µM; 360,000 compounds, 4.7% hits; AID 743279; in the data active = activity change below about -50%; inconclusive = mostly about -30% to -49%
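THP-1 cells pretreated 1 hr with compounds (up to 57.5 uM final), then stimulated with LPS (250 ng/mL final) plus ATP (1.25 mM final); secreted IL-1B measured by AlphaLISA after 16 hr, decreased signal indicating inhibition.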
Gal4-VP16 FLuc = counter-screen for ROR gamma inhibitors: Gal4-VP16 reporter; Drosophila S2 Gal4-VP16 UAS-luciferase, luminescence, 20 h; Potency, µM (series often up to 53.6 µM), most hits filed as inhibitors; 310,000 compounds, 3.5% hits;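 also: Gal4-VP16 expression switched on by copper sulfate through the metallothionein promoter; nearly all actives have a fitted effect of over 50% in size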
DT40 TDP1 no CPT = qHTS for Inhibitors of human tyrosyl-DNA phosphodiesterase 1 (TDP1): qHTS in cells in absence of CPT; DT40 Tdp1-/- hTDP1 cells, no CPT, ATP luminescence, 48 h; Potency, µM (doses to about 46.2 µM), most hits filed as inhibitors; 420,000 compounds, 15% hits; AID 686978, 2013; also: nearly all actives have a fitted effect of over 55% in size
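DT40 Tdp1-/-;hTDP1 cells, no CPT (DMSO vehicle only), 400 cells/well; compounds pin-transferred; ≥48 hr, 37 °C; CellTiter-Glo 30 min RT dark, luminescence read.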
TDP1 cell CPT = DT40-hTDP1 cell growth loss with CPT | chicken DT40 Tdp1-/-;hTDP1 cells + 20 nM CPT, ATP luminescence, 48 h | Potency, µM (series often up to 46.2 µM), hits mostly inhibitors | 420,000 compounds, 12% hits | AID 686979; also: nearly all actives have a fitted effect of over 55% in size
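Cell growth measured by CellTiter-Glo luminescence after a minimum 48 h, 37 C compound exposure with 20 nM CPT in Tdp1-knockout DT40 cells stably expressing hTDP1, seeded 400/well; qHTS titration format.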
RORg inh = inhibitors of mouse ROR gamma transcriptional activity | P51450 | Drosophila S2 Gal4-RORgamma UAS-luciferase reporter, 20 h | Potency, µM (doses to about 53.6 µM), hits mostly inhibitors | 310,000 compounds, 5.4% hits | AID 2551; also: nearly all actives have a fitted effect of over 60% in size
Target sequence (P51450 whole entry, looked up, the tested form may be a part): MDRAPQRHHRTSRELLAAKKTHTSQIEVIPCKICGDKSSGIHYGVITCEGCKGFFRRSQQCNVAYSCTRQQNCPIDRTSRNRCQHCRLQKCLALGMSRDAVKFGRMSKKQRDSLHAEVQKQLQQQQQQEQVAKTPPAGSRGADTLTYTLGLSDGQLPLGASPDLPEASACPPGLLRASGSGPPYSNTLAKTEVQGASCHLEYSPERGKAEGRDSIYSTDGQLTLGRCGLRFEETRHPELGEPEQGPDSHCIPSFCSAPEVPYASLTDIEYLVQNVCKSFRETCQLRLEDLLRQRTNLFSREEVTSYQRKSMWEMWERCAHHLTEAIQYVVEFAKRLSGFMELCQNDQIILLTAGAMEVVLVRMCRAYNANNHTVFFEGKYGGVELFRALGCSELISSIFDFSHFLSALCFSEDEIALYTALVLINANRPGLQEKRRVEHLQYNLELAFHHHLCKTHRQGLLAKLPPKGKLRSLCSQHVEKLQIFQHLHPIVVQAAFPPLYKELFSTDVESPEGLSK
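Luciferase reporter read in Schneider cells carrying Gal4-RORγ (mouse) and UAS-Photinus luciferase; cells given compound 1 h before 700 uM copper sulfate induction, then incubated 20 h at ambient temperature.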
LDHA inh = blocks human lactate dehydrogenase A; P00338; purified LDHA, NADH/diaphorase-resazurin fluorescence; stronger effect = lower value; activity change, % (values are at about 110 or 230 µM); 480,000 compounds, 0.15% hits; in the data active = activity change below about -30%; inconclusive = mostly about -25% to -30%
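LDH5 2 nM; NADH 0.06 mM, pyruvate 0.2 mM; 200 mM Tris pH 7.4, EDTA, Tween-20; 5 min RT. Detection: diaphorase 0.133 mg/mL + resazurin 37 µM, fluorescence ex540/em590 at 0 and 20 min; normalized to enzyme-free and DMSO wells.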
A number is an active result; . = inactive; ? = inconclusive; / = no result shown; ! = not confirmed by another sample. Unless noted, calls follow the shape of the dose curve; as a rule, active = well fitted curve in the direction sought with a large enough effect; inconclusive = small, poorly fitted or top-dose-only effect, or another doubt; inactive = no such curve, though single readings can be large; an effect the other way counts as inactive or inconclusive.

SMILES	IL-1B inflam inh	Gal4-VP16 FLuc	DT40 TDP1 no CPT	TDP1 cell CPT	RORg inh	LDHA inh
CC(C)C[C@H]1CN([C@@H](Cc2ccc(O)cc2)CN2CCC[C@@H]2CN2C(=S)NC[C@@H]2Cc2ccccc2)C(=S)N1CCc1ccccc1	.	/	6.5µM	6.5µM	/	.
CC1Sc2ccccc2N(Cc2ccccc2)C1=O (stereo unspecified)	.	/	?	.	/	.
CCOC(=O)N1CCC2(CC1)C(C#N)=C(N)Oc1n[nH]c(CSc3ccc(C)cc3)c12	.	.	?	7.31µM	.	.
Cc1cccc(NC(=O)c2nc[nH]c2C(=O)N[C@@H](C)c2ccccc2)c1	?	/	29.1µM	23.1µM	/	.
O=C(Nc1ccc2[nH]ccc2c1)c1ccccc1	.	?	?	.	?	.
CC(C)(C)C(=O)NCCCC(=O)NCC1CC1	/	/	/	/	/	.
CCOc1ccc(C2=CC(c3cc(Br)ccc3F)n3ncnc3N2)cc1Cl (stereo unspecified)	/	/	18µM	15µM	/	.
O=C(c1c(F)cccc1F)N(Cc1cccs1)C1CCCC1	.	.	9.2µM	11.6µM	.	.
O=C(CCCSc1nc2ccccc2[nH]1)NCc1ccccc1F	.	.	21µM	?	.	.
O=C(c1cccs1)N(Cc1ccccn1)C1CC1	/	/	/	/	/	.
Cn1cnnc1Sc1nc2c(c(=O)n(C)c(=O)n2C)n1Cc1ccc(Br)cc1	/	/	/	/	/	.
CCn1c(N)c(C(=O)Nc2ccccc2C(=O)OC)sc1=S	.	.	16µM	?	.	.
Cc1ccc(Cn2c(SCCC(C)C)nc3c2c(=O)[nH]c(=O)n3C)cc1	/	/	/	/	/	.
C/C(=C(/CCO)SSCC1CCCO1)N(C=O)Cc1cnc(C)nc1N (stereo unspecified)	.	/	21µM	21µM!	/	.
CC(=NNC(=O)c1ccccc1N)c1ccccc1O	.	/	5.8µM	5.2µM	/	.
Cc1ccc(C)c(NC(=O)CCC(=O)N/N=C/c2ccc[nH]2)c1	.	.	.	.	.	.
CC(Sc1c(Cl)cccc1Cl)C(=O)NC(N)=O (stereo unspecified)	/	/	/	/	/	.
COc1ccc(C(=O)N(Cc2ccc(N(C)C)cc2)CC2CCCO2)cc1 (stereo unspecified)	/	/	.	?	/	.
O=C(NCc1ccccc1)c1ccc2ccccc2n1	.	.	.	.	.	.
Clc1ccc(-c2cnc3n2CCCCC3)cc1	?	?	9.2µM	14.6µM	5.62µM	.
CCCCCNC(=O)C(c1ccc(-c2ccccc2)cc1)n1c(=O)c(-c2ccccc2)nc2ccccc21 (stereo unspecified)	.	/	?	?	/	.
CCOC(=O)c1c(C)nc2sc3c(c2c1-c1ccc(OC)cc1)NC(c1ccc(OC)cc1)NC3=O (stereo unspecified)	.	.	13µM	?	.	.
COc1ccc(-c2c(C)c3ccc(O)c(CN4CCOCC4)c3oc2=O)cc1	/	/	23µM	16µM	/	.
CCOc1cc(-c2nc(-c3ccccc3OC)no2)cc(OCC)c1OCC	?	.	29µM	?	.	.
CC(c1nc2ccccc2n1Cc1ccccc1)n1c(-c2cnccn2)nc2ccccc21 (stereo unspecified)	.	/	20.6µM	14.6µM	/	.
SMILES	IL-1B inflam inh	Gal4-VP16 FLuc	DT40 TDP1 no CPT	TDP1 cell CPT	RORg inh	LDHA inh
O=C(C[C@@H]1C[C@H]2c3cc(NC(=O)NC4CCCCC4)ccc3O[C@H]2[C@H](CO)O1)NC1CCCCC1	?	/	15µM	?	/	.
Cc1c(C)c2ccc(O)c(CN3CCN(C)CC3)c2oc1=O	.	.	.	.	.	.
C#CC[N+](C)(C)C/C=C(\Cl)C(=C)Cl	/	/	/	/	/	.
O=C(Nc1ccccc1)Nc1cccc(Cl)c1	?	.	11µM	14µM	?	.
CCOc1ccc(C(=O)NCC(=O)N2CCN(C/C=C/c3ccccc3)CC2)cc1OCC	.	/	16µM	?	/	.
CCC(CC)c1nnc(NC(=O)c2nn(Cc3ccccc3)c(=O)c3ccccc23)s1	/	/	/	/	/	.
